# Assay outcomes from PubChem BioAssay.
# Hits are enriched below; roughly 1.1% of the tested compounds scored in any of these assays.
# Calb biofilm kill: clotrimazole potentiators killing Candida biofilms, primary screen, with clotrimazole, Alamar Blue. C. albicans biofilm + clotrimazole. inhibition, % at 6 µM. 85,000 compounds, 0.14% hits. AID 834, 2007;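 active = inhibition above 20%; inactive = inhibition below 20%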;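 also: preformed 24 hr biofilms exposed to compound for 48 hr; 0% = biofilm without compound and 100% = blank killed by clotrimazole plus chlorhexidine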
# PLK1 PBD inh: Plk1 polo box domain binding inhibitors, primary screen, biochemical, fluorescence polarization. 97,000 compounds, 0.13% hits. Plk1 PBD phosphopeptide binding. inhibition, %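 (tested at about 20 µM)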. Serine/threonine-protein kinase PLK1 (Homo sapiens), P53350. AID 693, 2007; in the data active = inhibition above about 34%, passing the limit was not always enough
# Target sequence (P53350 whole entry, looked up, the tested form may be a part): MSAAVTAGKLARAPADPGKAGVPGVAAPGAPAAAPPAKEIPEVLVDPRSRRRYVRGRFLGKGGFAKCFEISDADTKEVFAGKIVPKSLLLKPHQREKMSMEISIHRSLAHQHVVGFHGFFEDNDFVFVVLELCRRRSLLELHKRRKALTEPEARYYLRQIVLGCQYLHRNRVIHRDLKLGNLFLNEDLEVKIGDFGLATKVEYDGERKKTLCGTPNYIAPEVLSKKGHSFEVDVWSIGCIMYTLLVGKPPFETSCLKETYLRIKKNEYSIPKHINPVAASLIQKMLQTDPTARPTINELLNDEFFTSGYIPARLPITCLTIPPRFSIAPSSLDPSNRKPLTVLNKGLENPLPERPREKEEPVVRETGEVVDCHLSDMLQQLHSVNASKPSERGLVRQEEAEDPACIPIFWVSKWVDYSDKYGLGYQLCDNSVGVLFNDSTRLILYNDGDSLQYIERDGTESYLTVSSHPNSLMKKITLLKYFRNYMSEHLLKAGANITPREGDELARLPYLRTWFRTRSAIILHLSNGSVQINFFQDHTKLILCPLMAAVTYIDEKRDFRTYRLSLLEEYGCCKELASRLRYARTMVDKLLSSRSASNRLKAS
# CD11b adhes enh: enhancers of CD11b/CD18 adhesion to fibrinogen, primary screen, K562 cells, luminescence | activation, % at 10 µM | ATPlite luminescence | Integrin beta-2 (Homo sapiens) + Integrin alpha-M (Homo sapiens), P05107+P11215 | 93,000 compounds, 0.07% hits;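 active = 10 µM primary screen giving 50% or more activity, confirmed by 40% or more on retest at that dose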
# PLK1 inh: human PLK1 kinase inhibitors, primary screen, biochemical, TR-FRET | inhibition, % at 10 µM | Serine/threonine-protein kinase PLK1 (Homo sapiens), P53350 | 97,000 compounds, 0.53% hits | recombinant PLK1 kinase, TR-FRET peptide phosphorylation;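 active = inhibition of 50% or more in the single-concentration screen; inactive = inhibition below 50%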;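 also: 0% = DMSO max control and 100% = H-89 dihydrochloride min control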
# Mac1 fbg inh: inhibitors of CD11b/CD18 adhesion to fibrinogen, primary screen, K562 cells, luminescence; 93,000 compounds, 0.54% hits; ATPlite luminescence; Mn2+ added to activate the integrin; AID 1497, 2009; inhibition, % at 10 µM;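 active = primary inhibition of 50% or more at 10 µM, then 40% or more on retest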
# PLK1 inh conf: PLK1 kinase activity inhibitors, confirmation, biochemical, TR-FRET, duplicate runs. shares compounds with PLK1 inh. recombinant PLK1 kinase, TR-FRET peptide phosphorylation. inhibition, % at 10 µM. 210 compounds, 20% hits. AID 744, 2007;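 active = inhibition at or above 50% in each of two repeat confirmation tests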;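 also: 0% = DMSO max control and 100% = H-89 kinase-blocked min control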
# TR-FRET interf: compound interference with Plk1 assay readout, artefact control for Plk1 kinase inhibitor project, biochemical, TR-FRET, compound added post-reaction | inhibition (interference), % at 10 µM | shares compounds with PLK1 inh | 210 tested, under 10 active;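 active = both duplicate runs show 50% or greater inhibition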;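 also: 0% = DMSO max control and 100% = H-89 min control inhibited reaction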
# * hit, by the source's call; ? = inconclusive; . = no result shown.
SMILES,Calb biofilm kill,PLK1 PBD inh,CD11b adhes enh,PLK1 inh,Mac1 fbg inh,PLK1 inh conf,TR-FRET interf
COc1ccc(CCNc2nc(-c3cccnc3)cs2)cc1OC,.,13,.,-4,.,.,.
CCN(CC)c1cc(CS(=O)c2ccccc2)nc(-c2ccccc2)n1 (stereo not given),.,-5,.,2,.,.,.
C=CCNC(=O)c1nn2cccnc2c1Cl,4,3,1,130*,-18,-4,-53
O=C(NCc1ccccc1)NC1CCCCC1,9,-21,4,-12,-10,.,.
CN1CCC2(CC1)N=C(c1ccc(F)cc1)C(=S)N2C(=O)c1ccc(C(C)(C)C)cc1,.,.,0,.,46,.,.
Cc1ccc(NC(=O)Cc2nnc(SCC(=O)c3ccc(Br)cc3)n2C)cc1,6,-4,0,-7,-7,.,.
CCOc1ccc(C(c2c(C)[nH][nH]c2=O)c2c(C)[nH][nH]c2=O)cc1OC,.,19,-3,-9,5,.,.
CC(=O)N1CCN(c2ccc(NCc3ccc(C)s3)cc2)CC1,15,-9,1,77*,7,-1,-59
COc1cccc(Nc2ncnc3nc[nH]c23)c1,12,16,0,84*,-12,70*,-45
CC(=O)c1cccc(-n2c(CCC(=O)O)ccc2-c2cccs2)c1,5,-16,-1,-8,12,.,.
Cc1ccc2c(c1)c(C)c(C)n2CC(O)CN1CCCCC1C (stereo not given),14,8,-1,70*,0,-11,-52
CC(C)OC(=O)C1C2C=CC3(CN(C(C)c4ccc(Br)cc4)C(=O)C13)O2 (stereo not given),7,-11,0,74*,-5,-12,-46
Cc1cccc(-n2ncc3c(NCCc4ccc(S(N)(=O)=O)cc4)ncnc32)c1,10,-5,0,71*,0,-16,-56
Cc1[nH]n(-c2ccccc2)c(=S)c1C=Nc1cccc([N+](=O)[O-])c1,.,18,0,-14,-3,.,.
CCOc1ccc(N(CC(=O)Nc2ccc(OC)cc2)S(=O)(=O)c2c(C)noc2C)cc1,4,-8,0,-1,-8,.,.
Cc1cc2c(ccc3[nH]onc32)n1,-2,3,.,72*,.,38,-59
CCOC(=O)N1CCN(c2c(N3CCc4ccccc43)c(=O)c2=O)CC1,11,-29,0,77*,7,-1,-51
O=C(NCCN1C(=O)C2C3C=CC(C3)C2C1=O)Nc1ccc(Br)cc1 (stereo not given),3,8,-1,72*,4,-5,-47
COc1cc(C(=O)NC(=S)Nc2ccc(N3CCCC3)cc2)cc(OC)c1OC,.,.,2,.,2,.,.
Cc1cc(SCC(=O)c2cccs2)nc2ccccc12,.,.,2,.,19,.,.
CCN(CC)S(=O)(=O)c1ccc(C(=O)OCCN2C(=O)CCC2=O)cc1,8,-10,1,74*,-21,-10,-48
c1coc(-c2nc(-c3ccco3)c(-c3ccco3)nc2-c2ccco2)c1,8,-14,-4,93*,-4,-3,-53
Cc1nn(C(C)C(=O)NNC(=S)Nc2ccc(Cl)cc2)c(C)c1[N+](=O)[O-] (stereo not given),.,9,0,-14,-4,.,.
COc1ccc(C(=O)N=c2sc3c(C)ccc(OC)c3n2C)cc1,.,22,-2,-111,37,.,.
Cn1c(SCc2cccnc2)nnc1-c1c[nH]c2ccccc12,-2,6,-1,74*,0,-6,-47
SMILES,Calb biofilm kill,PLK1 PBD inh,CD11b adhes enh,PLK1 inh,Mac1 fbg inh,PLK1 inh conf,TR-FRET interf
Cc1nc(NCCCn2ccnc2)c2ccccc2n1,8,.,-2,.,-2,.,.
O=C(CCN1CCN(c2ccccc2)CC1)Nc1nccs1,3,-5,-4,65*,10,.,.
CCOCCn1c(CN(Cc2ccccc2)Cc2ccccc2)nc2c1c(=O)n(C)c(=O)n2C,8,20,7,72*,-2,-5,-54
CCOc1cc(C)c(S(=O)(=O)Nc2ccc3cn[nH]c3c2)cc1C,.,-19,.,1,.,.,.
CC(=O)OC1COC(N2CCc3cc(Br)c([N+](=O)[O-])cc32)C(OC(C)=O)C1OC(C)=O (stereo not given),.,-19,-2,-9,-8,.,.
COc1ccccc1N1CCN(S(=O)(=O)c2ccc(F)cc2)CC1,6,8,6,82*,-3,-4,-54
CCOc1ccc(C2=Nn3c(nnc3-c3ccc(OC)cc3)SC2)cc1,7,1,-6,-9,-6,.,.
O=c1cc(N2CCOCC2)[nH]c(=O)n1-c1ccc(Cl)cc1,14,-5,-1,74*,-2,6,-41
CCc1cccc(OCC(=O)Nc2ccc(S(=O)(=O)Nc3onc(C)c3C)cc2)c1,4,-20,-1,75*,0,-2,-60
O=S1(=O)N=C(Oc2cccc3ccccc23)c2ccccc21,11,17,.,-9,.,.,.
CCOC(=O)NCc1ccc(S(=O)(=O)Nc2c(C)cccc2C)cc1,-1,-12,0,-7,3,.,.
CCOC(=O)c1ccc(NC(=S)NCCCN2CCCCC2)cc1,.,-17,.,113*,.,-3,-49
COCCn1c(C)cc(C(=O)CSc2nnc3ccccn23)c1C,5,-25,-5,72*,-3,-9,-53
Cc1cccc(Cn2c(N3CCCCC3C)nc3c2c(=O)[nH]c(=O)n3C)c1 (stereo not given),5,-24,.,83*,.,5,-50
NS(=O)(=O)c1ccc(Nc2nc(-c3ccc(O)cc3O)cs2)cc1,5,17,-3,72*,-37,?,-45
CCn1c(SCC(=O)Nc2ccc(C)cc2)nnc1-c1ccc(O)cc1,3,18,.,-16,.,.,.
CC(=O)N1CCc2cc(C(=O)CN3CCC(C)CC3)ccc21,1,-6,2,82*,-7,3,-47
O=C(O)CCCNS(=O)(=O)c1cccc2nsnc12,-1,-2,-1,-5,2,.,.
Cc1ccc2cc(COC(=O)C3CCCO3)c(=O)[nH]c2c1 (stereo not given),.,16,-5,-2,-14,.,.
Cc1cccc(C)c1OCc1nc2ccccc2c(=O)n1/N=C/c1c[nH]c2ccccc12,.,.,2,.,8,.,.
C=CCNc1nc(N)c(C(=O)c2ccc3c(c2)OCO3)s1,10,12,-4,75*,-16,74*,-45
Cc1nc(-c2cccnc2)sc1C(N)=O,.,-29,.,76*,.,35,-53
CCCCn1c(CN(Cc2ccccc2)Cc2ccccc2)nc2c1c(=O)n(C)c(=O)n2C,2,30,.,-4,.,.,.
FC(F)(F)c1nc(N2CCCC2)ncc1-c1nnnn1-c1ccc(Cl)cc1,.,-12,-5,-7,55*,.,.
[O-][N+]12CCN(CC1)c1ccccc12,-7,-12,-1,77*,-3,-5,-60
O=C1CC(c2ccc(F)cc2)Sc2nc(C34CC5CC(CC(C5)C3)C4)nn21 (stereo not given),.,.,2,.,37,.,.
CC(=O)N1CCc2cc(C(=O)CN3CCN(C(=O)c4ccco4)CC3)ccc21,4,-9,-3,70*,-7,-9,-50
